Hits are enriched below; roughly 0.51% of the tested compounds scored in any of these assays.
E coli growth-1 – reduces bacterial viability in AddAB counter-screen | E. coli V3065 growth, OD600 absorbance, 18 h | inhibition, % at 11.9 µM | actives 0.27% (n = 330,000);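 active means inhibition above the campaign's mean inhibition across all tested compounds plus 3 SD, cut at about 9.9% in these data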;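 further: uninfected addAB+ strain grown without phage in ampicillin broth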
E coli growth-2 – E. coli growth inhibition; AID 1053175; OD600 absorbance (test concentration not listed); actives 0.21% (n = 330,000); Escherichia coli growth, OD600, 23 h; stronger effect = lower value;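 active means OD600 absorbance below the run mean of sample wells minus 3.6 SD, in any replicate, cut at about 0.56 in these data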
AddAB inh – less growth of phage-infected E. coli with AddAB; E. coli expressing H. pylori AddAB, absorbance growth; inhibition, % at 11.9 µM; actives 0.29% (n = 330,000); AID 435030; in the data active means inhibition above about 12%
Tat transport – E. coli Tat transport inhibition; E. coli MC4100 TorA-mCherry Tat export, fluorescence; inhibition, % at 10 µM; actives 0.036% (n = 340,000);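 active means mean replicate inhibition at least 50% and at least half of replicates individually reaching 50%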;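 further: exported cargo escapes ClpAP degradation while cytoplasmic cargo is degraded and loses fluorescence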
phage Ecoli inh – E. coli growth loss with phage present; inhibition, % at 11.9 µM; actives 0.26% (n = 360,000); growth absorbance; in the data active means inhibition above about 11%
Numbers stand for hits; – = inactive; · = no result shown.

SMILES | E coli growth-1 | E coli growth-2 | AddAB inh | Tat transport | phage Ecoli inh
NCCCCC1NC(=O)C(CCC(=O)O)NC(=O)c2cc([N+](=O)[O-])cc(I)c2NCCC(C(N)=O)NC1=O (configuration not stated) | · | – | · | · | ·
O=C(O)CC(Cc1ccc(Cl)cc1)C(=O)Nc1ccc([N+](=O)[O-])cc1 (configuration not stated) | – | – | – | – | –
Cc1ccc(CC(NC(=O)c2ccccc2)C(=O)NC(Cc2ccccc2)C(=O)O)cc1 (configuration not stated) | – | – | – | – | –
CCn1nc(C(=O)NC(CCSC)c2nc3ccccc3[nH]2)c2ccccc2c1=O (configuration not stated) | · | – | · | · | ·
O=C(NCCC1=CCCCC1)C1CCN(S(=O)(=O)c2ccccc2)CC1 | – | – | – | – | –
O=C1C2C3C=CC(C4CC34)C2C(=O)N1N=Cc1ccc([N+](=O)[O-])o1 (configuration not stated) | · | 0.5 | · | · | ·
C/C(CC(=O)Nc1cc(C)ccn1)=N\NC(=O)c1cccc(C)c1O | – | · | – | – | 11
COc1ccc(C2C=C3CN(C(=O)OC(C)(C)C)S(=O)(=O)C3CC2OC(=O)c2ccc(C(F)(F)F)cc2)cc1 (configuration not stated) | · | – | · | · | ·
Cc1cc(C)c(S(=O)(=O)/N=C2/C=C(Sc3ncn[nH]3)C(=O)c3ccccc32)cc1C | – | · | – | – | 11
Cc1ccc2nc(-c3ccccc3O)c(Nc3ccc4c(c3)OCCO4)n2c1 | – | – | – | – | –
O=C(Nc1ccc(Cl)c(C(F)(F)F)c1)C1CC=CC2CCN(Cc3ccc(Cl)c(Cl)c3)C(=O)C21 (configuration not stated) | · | – | · | · | ·
Cc1ccc(NC(=O)Nc2cccc([N+](=O)[O-])c2)cc1F | – | 0.48 | – | – | –
Cc1onc(-c2ccccc2)c1C(=O)OCC(=O)Nc1ccccc1 | · | – | · | – | –
CCCCNC(=O)OC1CC2CCC(=O)N3CCC(C1)C23 (configuration not stated) | · | – | · | · | ·
C=CC[n+]1ccc(/C=C2\C=Cc3cc(C)ccc3N2CC)c2ccccc21 | · | 0.44 | · | – | ·
CC(C)C[C@@H]1CN=C(N)N1C[C@@H]1CCCN1C[C@@H](C(C)C)N1C[C@@H](Cc2ccccc2)N(CCCC2CCCC2)C1=N | – | 0.46 | – | – | –
O=C(NNC(=S)NC(=O)c1cccnc1)c1ccc(Cl)cc1 | – | 0.53 | – | – | –
CCOC1=NN(c2ccccc2)C(=O)C1=CN(C)C | · | – | · | · | ·
Cc1cc(O)c2c(c1O)C(=O)[C@]13C(=C2O)C(=O)[C@@H]2[C@@H](O)[C@H]1[C@@H]1[C@H](O)[C@H]3C(=O)C3=C(O)c4c(O)cc(C)c(O)c4C(=O)[C@]312 | 9.9 | – | – | – | ·
CC1(C)OC2CO[C@@]3(COS(N)(=O)=O)OC(C)(C)OC3C2O1 (some centres not stated) | · | – | · | · | ·
CC(=O)NC(CC(=O)N(C)Cc1cccc(Cl)c1Cl)c1ccccc1 (configuration not stated) | – | 0.536 | – | – | –
CC(=O)NC(Cc1ccc(O)cc1)CN1C(N)=NCC1CC(C)C (configuration not stated) | · | – | · | · | ·
CCCn1c(=O)c(C(=O)NCCc2ccc(OC)c(OC)c2)c(O)c2ccccc21 | · | – | · | – | –
N=c1n(Cc2ccccc2)c2ccccc2n1CC(O)COc1ccc(Cl)cc1Cl (configuration not stated) | · | 0.5 | · | – | –
C=CCOC(=O)c1cn(CC)c2nc(C)ccc2c1=O | – | 0.515 | – | – | –
SMILES | E coli growth-1 | E coli growth-2 | AddAB inh | Tat transport | phage Ecoli inh
C#Cc1ccc(C2C=C(C(=O)N3CCN(Cc4ccc5c(c4)OCO5)CC3)OC(OCc3ccc(CO)cc3)C2)cc1 (configuration not stated) | · | – | · | · | ·
CCCCN(C)CCn1c(=S)[nH]c2ncccc2c1=O | – | – | – | 51 | –
CC(=O)c1cc(Cl)ccc1OCC(=O)NC1CCCC1 | · | – | · | – | –
CN1CCN(C(c2ccc(F)cc2)c2ccc3cccnc3c2O)CC1 (configuration not stated) | · | – | · | – | ·
C=CCN1C(=O)C(=CC=C2N(C)c3ccccc3C2(C)C)SC1=S | · | – | · | · | ·
O=C(Nc1nnc(-c2ccco2)o1)c1ccc(Cl)cc1 | – | 0.44 | – | – | –
O=C(Nc1cccnc1)Nc1ccccc1Cl | – | – | – | – | –
COC(=O)[C@@]12CCCCN1C(c1ccc(-c3ccc(Cl)c(Cl)c3)c(OC)c1)C1C(=O)N(C)C(=O)C12 (some centres not stated) | · | – | · | · | ·
Nc1ccccc1SCc1cn2ccccc2n1 | – | – | – | 75 | –
C=CCOc1cccc(C(=O)N2CCCC(CCC(=O)NCc3ccccc3F)C2)c1 (configuration not stated) | – | – | – | 50 | –
CCn1cc(C(=O)NCc2cccc(C(F)(F)F)c2)c(=O)c2ccc(C)nc21 | – | 0.456 | – | – | –
CC1(C)OC(=O)C(=NNc2ccccc2)C(=O)O1 | – | · | – | – | –
O=C(NN=Cc1sc2ccccc2c1O)c1ccccc1 | · | – | · | · | ·
O=C(Nc1ccncc1)Nc1ccc(Cl)cc1 | – | 0.517 | – | – | –
COc1ccc(NC(=O)NNC(=O)c2ccc3ccccc3c2O)c(OC)c1 | – | – | – | – | 11.8
CCN1CC2C3C(=O)N(Cc4ccccc4)C(=O)C3[C@](CC)(C1=O)N2C(=O)c1ccc(F)cc1 (some centres not stated) | · | – | · | · | ·
COc1ccc(C(=O)NC(=S)NNC(=O)c2cnccn2)cc1 | – | 0.43 | – | – | –
CNCC1Oc2ccc(NC(=O)C3CCCCC3)cc2CC(=O)N(C(C)CO)CC1C (configuration not stated) | · | – | · | · | ·
COCC1=C(C(=O)OC(C)OC(=O)OC(C)C)N2C(=O)C(NC(=O)C(=NOC)c3csc(N)n3)C2SC1 (configuration not stated) | · | 0.28 | · | · | ·
CCCCN1C(=N)N([C@@H](CN2CCC[C@H]2CN2C(N)=NC[C@@H]2Cc2ccccc2)C(C)C)C[C@H]1Cc1ccccc1 | – | · | – | – | –
CN(C)CCCNc1cc(C(C)(C)C)nc2c(-c3ccc(Cl)cc3)cnn12 | – | 0.27 | – | – | –
COc1cc(C=NNC(=O)c2ccc(Cn3cc(Br)c([N+](=O)[O-])n3)o2)cc(OC)c1O | · | – | · | · | ·
O=C1CCN(Cc2ccc(Br)cc2)CCN1C(CO)Cc1ccccc1 (configuration not stated) | · | – | · | · | ·
CC1COC(=O)C(Cc2ccc(F)cc2)CC=CCC(CC(=O)N(CCO)Cc2ccccc2)C(=O)N1 (configuration not stated) | · | – | · | · | ·
O=C(Nc1cccnc1)Nc1cc(Cl)cc(Cl)c1 | – | 0.501 | – | – | –
SMILES | E coli growth-1 | E coli growth-2 | AddAB inh | Tat transport | phage Ecoli inh
CCCCCCCOC(=O)C[N+](C)(C)CCOC1CC2CCC1(C)C2(C)C (configuration not stated) | · | 0.316 | · | – | –
CCOc1ccc(NC(=O)c2cc3ccccc3cc2O)cc1 | – | – | – | – | –
COC(=O)C1NC(=O)N2C1SC(C)(C)C2C(=O)OC (configuration not stated) | · | – | · | · | ·
Cc1ccccc1Nc1nc(NCc2ccco2)c2ccccc2n1 | – | 0.49 | – | – | –
CCC(C)C(NC(=O)OC(C)(C)C)c1cn(C(Cc2cc3ccccc3[nH]2)C(=O)N2CCN(C(=O)OC(C)(C)C)CC2)nn1 (configuration not stated) | · | – | · | · | ·
CN(C)C(=O)c1cc(Cl)ccc1Sc1cc(Cl)ccc1Cl | – | – | – | – | –
O=C(NC(c1ccc(Cl)cc1)c1cc(Cl)c2cccnc2c1O)c1cccnc1 (configuration not stated) | – | · | – | – | –

From PubChem BioAssay
